Results filed as inconclusive are left out. The source made the active and inactive calls. The calls were made as follows: active = hit-call score of the fitted dose curve at least 0.9, where 1 is the maximum; inconclusive = response in the unintended direction; inactive = score below 0.9.
How the values were obtained:
[1] = biological target: human Serotonin, 5-Hydroxytryptamine Receptor 7 (5HT7), HTR7 (gene 3363) (UniProt P34969); test: NVS_GPCR_h5HT7: NovaScreen (NVS) G Protein-Coupled Receptor Assay for human Serotonin, 5-Hydroxytryptamine Receptor 7 (5HT7) (AID 2283255);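 also: hits reduce specific radioligand binding relative to DMSO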
Sequence of human Serotonin, 5-Hydroxytryptamine Receptor 7 (5HT7), HTR7 (gene 3363) (P34969 whole entry, looked up): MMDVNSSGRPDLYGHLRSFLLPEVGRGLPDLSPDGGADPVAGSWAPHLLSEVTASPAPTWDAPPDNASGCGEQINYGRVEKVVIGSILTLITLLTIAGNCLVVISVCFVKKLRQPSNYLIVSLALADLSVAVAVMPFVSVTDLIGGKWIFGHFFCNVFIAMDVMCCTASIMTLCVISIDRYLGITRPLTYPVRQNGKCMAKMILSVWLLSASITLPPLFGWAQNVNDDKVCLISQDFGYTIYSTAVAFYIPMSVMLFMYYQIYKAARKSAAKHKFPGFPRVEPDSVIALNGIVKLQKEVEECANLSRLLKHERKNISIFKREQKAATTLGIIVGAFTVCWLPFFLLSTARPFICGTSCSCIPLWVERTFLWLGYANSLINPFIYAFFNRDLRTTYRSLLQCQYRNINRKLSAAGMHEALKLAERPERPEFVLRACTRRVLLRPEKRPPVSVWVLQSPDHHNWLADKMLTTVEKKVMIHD
Summary of the method: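 Filter-bound radioactivity counted after 1 h, with loss of specific radioligand binding fitted against DMSO. Membrane protein came from CHO cells expressing human 5HT7. Chemicals were tested first at 25 uM in duplicate, then in concentration series if active.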

[2] = biological target: human Neuropeptide Receptor Y1 (NPY1), NPY1R (gene 4886) (UniProt P25929); test: NVS_GPCR_hNPY1: NovaScreen (NVS) G Protein-Coupled Receptor Assay for human Neuropeptide Receptor Y1 (NPY1) (AID 2283276)
Sequence of human Neuropeptide Receptor Y1 (NPY1), NPY1R (gene 4886) (P25929 whole entry, looked up): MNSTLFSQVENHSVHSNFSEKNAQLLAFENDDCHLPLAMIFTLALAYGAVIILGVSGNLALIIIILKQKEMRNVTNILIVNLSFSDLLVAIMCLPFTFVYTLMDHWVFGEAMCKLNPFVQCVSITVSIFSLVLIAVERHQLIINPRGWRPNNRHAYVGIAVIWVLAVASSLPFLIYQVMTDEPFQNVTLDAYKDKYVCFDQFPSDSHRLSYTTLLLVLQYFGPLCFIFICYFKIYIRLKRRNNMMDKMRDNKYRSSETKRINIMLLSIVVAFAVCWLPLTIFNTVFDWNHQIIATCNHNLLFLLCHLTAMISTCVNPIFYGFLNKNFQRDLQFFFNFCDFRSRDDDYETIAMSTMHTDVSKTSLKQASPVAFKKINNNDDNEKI
Summary of the method: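 Displacement of specific radioligand from NPY1 receptor of SK-N-MC origin, read by filtration and scintillation after 1 h. Compounds first tested at 25 uM in duplicate, then actives in concentration series; signal loss relative to DMSO.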

[3] = test system: 5-hydroxytryptamine receptor 2C (pig); test: NVS_GPCR_p5HT2C: NovaScreen (NVS) G Protein-Coupled Receptor Assay for pig Serotonin, 5-Hydroxytryptamine Receptor 2C (5HT2C) (AID 2283288)
Summary of the method: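 Radioligand displacement on membranes from pig choroid plexus, detected by filter scintillation counting after 1 h. Tested first at a single 25 uM in duplicate, then in concentration-response for actives; DMSO served as baseline.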

With `C1CNCCN1` the outcome [1] was “inactive” and the outcome [2] was “inactive”.

With `Cc1ccc([N+](=O)[O-])cc1N` the outcome [3] was “inactive”.
